Rows were chosen to be rich in hits. Some 7.9% of all compounds tested hit in one or more screens of this group.
SW480 rereplic – DNA re-replication induction in SW480 cells. SW480 DNA re-replication, Hoechst DNA content imaging, 48 h. Potency, µM (titrated, usually from 46.1 µM), for inactives: at the highest dose re-replication activation, actives largely listed as activators. 340,000 compounds, 1.8% hits; further: % of control where 0% means no effect; nearly all actives have a fitted effect of over 55% in size
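Image-based DNA-content assay: after two days of treatment, nuclei were labelled with the DNA dye Hoechst and imaged, and hits were compounds raising the count of nuclei showing high fluorescence intensity.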
KB-3-1 cytotox – KB-3-1 parental cell cytotoxicity | KB-3-1 viability, CellTiter-Glo ATP luminescence, 72 h | AID 1347075 | Potency, µM (highest dose often 46.1 µM), most hits filed as cytotoxic | 400,000 compounds, 1.4% hits; further: on the % scale 0 is the no-effect control and ±100 the full control effect; nearly all actives have a fitted effect of over 60% in size
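Cytotoxicity measured as CellTiter-Glo luminescence after 72 h at 37 C. Compound titrations were pinned onto drug-naive KB-3-1 parental adenocarcinoma cells grown in DMEM with 10% FBS, and normalized data fitted to concentration-response curves.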
HT1080 IDH1KD tx – HT-1080 IDH1 knockdown cell toxicity (counter line) | HT-1080 IDH1 knockdown viability, ATP luminescence, 48 h | Potency, µM (titrated, usually from 46.1 µM), without a hit: top-dose activity, negative = toxicity, most hits filed as cytotoxic | 360,000 compounds, 2% hits | AID 686971;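 further: 0% = DMSO wells and -100% = cell-free medium wells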
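In this qHTS, HT-1080 cells depleted of IDH1 are exposed for 48 h at 37 °C to compound titrations. Toxicity is scored from CellTiter-Glo luminescence, with DMSO as full viability and medium alone as none.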
MCF10A rereplic – inducers of DNA re-replication in MCF 10A breast cells | 350,000 compounds, 2.9% hits | AID 624296 | MCF 10A DNA re-replication, Hoechst nuclear intensity, 48 h | Potency, µM (top dose mostly 46.1 µM), for the others: at the top dose activity, positive = re-replication, most hits filed as activators; further: % of control where 0% means no effect; nearly all actives have a fitted effect of over 50% in size
KB-V1 MDR tox – KB-V1 MDR subline cytotoxicity; KB-V1 MDR cells viability, CellTiter-Glo, 72 h; Potency, µM (series often up to 46.1 µM), actives largely listed as cytotoxic; 400,000 compounds, 3.4% hits; AID 1347076; further: on the % scale 0 is the no-effect control and ±100 the full control effect; nearly all actives have a fitted effect of over 60% in size
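Potencies derive from concentration-effect curves fitted to normalized luminescence (CellTiter-Glo) of KB-V1 cells treated for 72 h at 37 degrees C in phenol-red-free DMEM containing 10% FBS.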
HT1080-NT tox – kills 2HG-producing HT-1080-NT fibrosarcoma cells; HT-1080-NT fibrosarcoma viability, CellTiter-Glo ATP luminescence, 48 h; Potency, µM (doses to about 46.1 µM), without a hit: top-dose activity, negative = less viability, usual class: cytotoxic; 360,000 compounds, 1.6% hits; AID 686970;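 further: NT is the 2HG producing partner of a matched IDH1 knockdown line; 0% = DMSO-treated cells and -100% = media-only wells without cells; nearly all actives have a fitted effect of over 55% in size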
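Viability by CellTiter-Glo luminescence after 48 h compound exposure at 37C of HT-1080-NT cells (750/well, RPMI, 5% FBS). % activity scaled between DMSO wells and medium-only wells, then curve-fitted and categorized by curve class.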
* marks the source's active call; other numbers are inactive results; i = inactive; u = inconclusive; x = no result given; ! = not active in a repeat; [ ] = dose if it differs, or a comment. The call rests on the fitted dose curve; in most records, active means well fitted curve in the direction sought with a large enough effect; inconclusive means small, poorly fitted or top-dose-only effect, or another doubt; inactive means no such curve, though single readings can be large; an effect the other way counts as inactive or inconclusive. Potency means the concentration at half of the fitted maximal effect.

SMILES	SW480 rereplic	KB-3-1 cytotox	HT1080 IDH1KD tx	MCF10A rereplic	KB-V1 MDR tox	HT1080-NT tox
CCC1CCC/C1=N\NC(=O)c1cc(C)[nH]n1 (centres undefined)	16µM*	i	0%	2.9µM*	i	21%
CCCCSc1nnc2[nH]c(=O)cc(N)n12	-6%	i	-6%	6%	8.2µM*	6%[9.24 µM]
C[C@@H]1CNC(=O)c2c(C(=O)Nc3ccc(CNC(=O)OC(C)(C)C)cc3)ncn21	x	i	-10%	x	u	-12%
CCOc1cccc(C2C=C(c3ccc4c(c3)OCO4)NC(c3ccc(Cl)cc3)N2)c1O (centres undefined)	x	10µM*	x	x	i	x
O=C(Nc1ccc(N2CCN(C(=O)c3ccccc3)CC2)c(Cl)c1)c1ccco1	-1%	u	u	u	u	-20%
CCc1nc(N)nc(N)c1-c1ccc(Cl)c(N=[N+]=[N-])c1	14%	12µM*!	2.9µM*	u	16µM*	u
CN(Cc1ccccc1)C(=O)c1cc(-c2ccc(Br)cc2)on1	2%	u	-26%	-3%	15µM*	9%
CN(C)c1ccc(/C=C/C(=O)c2c(O)c3ccccc3oc2=O)cc1	u	i	0%	4%	i	-10%
O=C(CNC(=O)c1ccccc1F)OCc1cc(=O)n2ccsc2n1	x	i	x	x	i	x
O=C1C(c2ccccc2)=NCCN1C(c1ccc(F)cc1)c1nc2ccccc2[nH]1 (centres undefined)	x	i	8%	x	i	-1%
Fc1ccc(NC(=S)N2CCn3cccc3C2c2cccnc2)cc1 (centres undefined)	-3%	i	-6%	0%	i	0%
COc1cc(CN(C(=O)c2ccccc2[N+](=O)[O-])c2ccccn2)cc(OC)c1OC	x	i	x	x	i	x
CC(C)(C)C1CCc2c(sc(NC(=O)CSc3ncn[nH]3)c2C#N)C1 (centres undefined)	u	u	11µM*	u	16µM*	11µM*
Cc1[nH]n(-c2ccccc2)c(=O)c1C(=O)c1ccc(Cl)cc1	3%	u	-29%	21%	10µM*	u
CCCc1ccc(S(=O)(=O)NCCc2ccncc2)cc1	-12%	i	-16%	-2%	i	0%
CC(C)COc1ccc2[nH]c3c(c2c1)CCCC3=O	-4%	0.92µM*	-3%	0%	0.18µM*	0%
CCOC(=O)N1CCC(n2c(SCC(=O)NCCC3=CCCCC3)nc3ccccc3c2=O)CC1	u	u	u	26µM*	8.2µM*	u
COc1ccc(C(=O)N/N=C/C(Br)=C/c2ccccc2)cc1	u	i	-13%	u	u	-11%
COc1ccc(-c2csc(=Nc3ccccc3)n2CCO)cc1	-6%	12µM*	-23%	u	7.3µM*	-22%
COC(=O)c1cc(C(=O)OCC(=O)NCc2cccs2)cc([N+](=O)[O-])c1	-9%	i	7%	11%	i	-4%
COc1cc(F)ccc1-c1csc(C(C)(O)c2ccccc2)n1 (centres undefined)	x	i	u	x	i	u
CN(CCc1ccccc1)C(C(=O)Nc1ccc2c(c1)OCCO2)c1ccnc2ccccc12 (centres undefined)	x	u	u	x	23µM*	u
COc1cc(NC(=O)C2(C)CCCN2C)cc(OC)c1OC (centres undefined)	x	i	u	x	u	u
NC(=O)C1CCN(C(=O)c2cccc(S(=O)(=O)N3CCCC3)c2)CC1	-3%	i	-4%	-1%	i	-1%
Cc1ccc(Nc2nc(NCC3CCCO3)nc(N)c2[N+](=O)[O-])cc1 (centres undefined)	29%	i	-18%	12%	21µM*	-20%
SMILES	SW480 rereplic	KB-3-1 cytotox	HT1080 IDH1KD tx	MCF10A rereplic	KB-V1 MDR tox	HT1080-NT tox
CC1CCc2c(sc3nc(C(C)(C)C)nc(N4CCN(C(=O)CCl)CC4)c23)C1 (centres undefined)	5.2µM*	u	4.6µM*	15µM*	u	12µM*
CC1=NNC(=O)/C1=C\c1cn(-c2ccccc2)nc1-c1cccs1	4.1µM*	i	8.2µM*	2.6µM*	i	8.2µM*
CSc1nc2[nH]c(=O)n(O)c(=O)c2n1Cc1ccccc1	2.3µM*	u	u	u	i	u
O=S(=O)(c1ccc(OC(F)(F)F)cc1)N1CCC(O)(c2cccc(C(F)(F)F)c2)CC1	-2%	i	0%	14%	i	-24%
COc1cc(NC(=O)C(C)C)ccc1NC(=O)c1cc2ccccc2o1	-7%	i	4%	-1%	i	0%
CCCOc1ccc(C2C(C(=O)c3ccc(C)o3)=C(O)C(=O)N2Cc2ccco2)cc1 (centres undefined)	u	i	-3%	-2%	18µM*	-1%
CCCn1nc(NC(=O)c2cccs2)c2cc3cc(C)ccc3nc21	21µM*	i	-28%	18µM*	u	-11%
CC1C(=O)N(c2ccc(S(=O)(=O)N(C)C)cc2)C1(/C=C/c1ccccc1)C(=O)NC1CCCC1 (centres undefined)	5%	i	1%	15%	u	-5%
Cc1ccc(-c2nn(-c3ccccc3)cc2/C=C(\C#N)C(=O)NCc2ccccc2)cc1	1%	i	-21%	4%	i	-11%
CC(C)C[C@H](NC(=O)c1nc[nH]c1C(=O)N[C@@H](CCCCNC(=O)OC(C)(C)C)C(=O)OC(C)(C)C)C(=O)OC(C)(C)C	u	16µM*	u	0%	u	u
CC(=O)c1cccc(NC(=O)c2cc3nc(-c4ccc(Br)cc4)cc(C(F)(F)F)n3n2)c1	x	i	x	x	i	x
Cc1ccc(NC(=S)c2ccncc2)c(C)c1	u	i	0%	u	u	4%
C=CC[n+]1c(-c2ccc(Cl)cc2Cl)csc1Nc1ccc(NC(C)=O)cc1	23µM*	u	18µM*	u	i	u
Cc1cccc2cc(C#N)c(NCCNS(=O)(=O)c3ccc4c(c3)OCCO4)nc12	16µM*	i	-27%	u	23µM*	-25%
Cc1ccc(/C=C2/CNC/C(=C/c3ccc(C)cc3)C2=O)cc1	4.6µM*	3.3µM*	23µM*	u	4.1µM*	15µM*
COc1ccc(CN2C(=O)c3cccnc3C2=O)cc1S(=O)(=O)NC1CCCCC1	-3%	i	2%	u	i	4%
CC(=O)Nc1cccc(C(=O)/C=C/c2ccc[nH]2)c1	-44%	i	11%	5%	i	1%
COc1cccc(N2CCN(S(=O)(=O)c3cc(-c4cc(C)no4)ccc3C)CC2)c1	x	i	x	x	u	x
